Reference: PubChem BioAssay (NCI)
About 83,000 compounds went through this panel and 20% of them were active in at least one assay; those are over-represented in the sample as a whole.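 Plates (96-well) were seeded with cells, treated with compound at one concentration, and incubated for 48 hours before percent growth was determined.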 Active and inactive are the calls of the source. The calls were made as follows: active = growth percent below 10; inactive = the rest.

system: LOX IMVI melanoma; experiment: NCI-60 one-dose screen, 48 h (100 = growth as untreated, 0 = no growth, -100 = all killed); details: 10 µM unless noted

SMILES	growth
Cc1ccc2sc3c(NCCCNCCO)nc4ccccc4c3c(=O)c2c1	-27.3% (active)
NCCOc1ncccc1/C=C1\c2ccccc2-c2ccc(F)cc21	-11.5% (active)
CNCCNc1nc2ccccc2c2c(=O)c3cc(OC)ccc3sc12	-87.8% (active)
CC(C)c1ccc(S(=O)(=O)NC(=O)NC2CCCC2)cc1	97.7% (inactive)
COc1cc(/C=C2\CN(C)C/C(=C\c3cc(CN4CCCC4)c(O)c(OC)c3)C2=O)cc(CN2CCCC2)c1O	26.3% (inactive)
Nc1ccccc1-c1ccc(-c2ccc(Cl)cc2)c2c1[nH]c1ccccc12	72.5% (inactive)
O=C(Cn1cc(COc2ncnc3c2cnn3-c2ccccc2)nn1)Nc1ccccn1	93.8% (inactive)
NCCOc1ccccc1/C=C1\c2ccccc2-c2ccc([N+](=O)[O-])cc21	-93.8% (active)
COc1cc(/C(C#N)=C/c2nc3c(N4CCOCC4)nc(Cl)nc3n2C)cc(OC)c1OC	8.21% (active)
Cc1ccc2cccc(Oc3ccc(Nc4ncnc5onc(-c6ccccc6)c45)cc3)c2n1	56.5% (inactive)
COC(=O)/C(CCC=C(C)C)=C1\[C@@H](OC(C)=O)C[C@@]2(C)[C@H]1C[C@@H](O)[C@H]1[C@@]3(C)CC[C@H](NCc4ccccc4)[C@@H](C)[C@@H]3CC[C@@]12C	47.3% (inactive)
COc1cc(/C=C/C(=O)c2ccc(Cl)cc2)cc(CN2CCCCC2)c1O	87.4% (inactive)
O=C(/C=C/c1ccc(Cl)cc1)c1ccc(Nc2nc(NCCO)nc(Nc3ccc(Cl)cc3)n2)cc1	37.2% (inactive)
